# Most compounds without a hit are left out; they make up all but 1.4% or so of the library.
# TSHR antagonist: antagonists of human thyroid stimulating hormone receptor. TSHR-expressing cells, TSH-stimulated cAMP HTRF, 2 h; stronger effect = lower value. P16473. 330,000 tested, 0.2% active. activity change, negative = inhibition, % at 11.5 µM;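 active = activity change below a set negative limit, meaning inhibition stronger than a set level, cut at about -70% in these data; inconclusive = activity change between two set negative limits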
# Target sequence (P16473 whole entry, looked up): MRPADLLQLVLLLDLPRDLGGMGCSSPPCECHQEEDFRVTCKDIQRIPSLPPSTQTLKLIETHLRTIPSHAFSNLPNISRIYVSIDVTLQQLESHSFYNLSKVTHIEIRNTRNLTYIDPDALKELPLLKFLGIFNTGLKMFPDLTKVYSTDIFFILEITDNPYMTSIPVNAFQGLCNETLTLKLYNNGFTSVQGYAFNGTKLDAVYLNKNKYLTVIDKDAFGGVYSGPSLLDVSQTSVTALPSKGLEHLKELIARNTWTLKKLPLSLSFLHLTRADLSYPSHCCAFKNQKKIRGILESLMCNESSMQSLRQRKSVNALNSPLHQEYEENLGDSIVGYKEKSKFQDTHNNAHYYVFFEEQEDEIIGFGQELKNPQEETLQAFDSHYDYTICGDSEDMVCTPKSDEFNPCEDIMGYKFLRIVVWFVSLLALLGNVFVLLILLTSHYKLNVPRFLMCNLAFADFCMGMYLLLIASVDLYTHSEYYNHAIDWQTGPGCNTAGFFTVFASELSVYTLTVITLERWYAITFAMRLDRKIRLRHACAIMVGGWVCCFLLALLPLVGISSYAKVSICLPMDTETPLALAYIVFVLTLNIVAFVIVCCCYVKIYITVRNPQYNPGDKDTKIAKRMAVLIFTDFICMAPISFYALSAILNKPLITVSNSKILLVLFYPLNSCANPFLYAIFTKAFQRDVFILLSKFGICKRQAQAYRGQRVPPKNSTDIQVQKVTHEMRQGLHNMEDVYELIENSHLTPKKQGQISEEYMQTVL
#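 TSHR-expressing cells were treated with compounds, then stimulated with TSH at EC80 (4nM final) for 2 hours at 37 deg C. Cellular cAMP was measured by HTRF competition between lysate cAMP and cAMP-d2 for a cryptate-labelled anti-cAMP antibody.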
# BRCA1 expr act: activators of BRCA1 expression; MCF7-BRCA1-FFLuc reporter, luminescence, 48 h; response scale: scaled: vehicle 0%, 10 µM genistein 100%; Potency, µM (top dose mostly 46.1 µM), usual class: activators; 380,000 tested, 1.1% active; AID 624202; note: nearly all actives have a fitted effect of over 80% in size
#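 Luminescence from a BRCA1-driven firefly luciferase in MCF7 cells was read after 48 h compound exposure at 37 C. Data normalized against DMSO and a 10microM genistein activation control, then curve-fitted across the titration.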
# GLS inhibitor: inhibitors of human glutaminase (GLS). O94925. GLS enzymatic activity, qHTS titration. Potency, µM (highest dose often 45.5 µM), most hits filed as inhibitors. 410,000 tested, 0.21% active
#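 Assay buffer: 45 mM KH2PO4 pH 8.2, 0.02% Tween-20. hKGA acts on L-glutamine (1 mM solution added); product glutamate is reported by an oxidase/peroxidase Amplex Red coupling, with fluorescence taken at baseline and 30 min.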
# N370S GC mod: inhibits or activates N370S mutant glucocerebrosidase | Potency, µM (titrated, usually from 59.4 µM), usual class: inhibitors | N370S GC spleen homogenate, 4MU-glucoside fluorescence | 330,000 tested, 0.092% active | P04062
# TCR activator: T cell receptor activation; 330,000 tested, under 10 active; primary human leukocytes, anti-CD3, IL-2 HTRF, 48 h; Potency, µM (titrated, usually from 9.22 µM), usual class: activators; AID 504894
#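 1) Mix primary human leukocytes, a-CD3 beads and compound. 2) Incubate 48 hr. 3) Add HTRF IL-2 reagents (a-IL-2-K, a-IL-2-d2).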
# p53 reactivation: mutant p53 re-activation in reporter cells. AID 504706. H1299 p53-A138V BP100-luciferase reporter, luminescence, 24 h. Potency, µM (series often up to 92.2 µM), most hits filed as activators. 320,000 tested, 0.063% active; note: nearly all actives have a fitted effect of over 45% in size
#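 p53-null H1299 cells stably carrying temperature-sensitive p53-A138V and a BP100-luciferase reporter were pinned with compounds (4-point, 1:5 series) and held 24 hrs at 37 deg C. Luminescence was read 10 min after detection reagent.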
# Hits are given with their value; – = inactive; ? = inconclusive; · = not tested or not shown; [ ] = remark or other dose. Unless noted, calls come from the whole dose curve; as a rule, active = well fitted curve in the direction sought with a large enough effect; inconclusive = small, poorly fitted or top-dose-only effect, or another doubt; inactive = no such curve, though single readings can be large; an effect the other way counts as inactive or inconclusive.
SMILES,TSHR antagonist,BRCA1 expr act,GLS inhibitor,N370S GC mod,TCR activator,p53 reactivation
COc1ccc(NC(=O)Cn2c(=O)nc(-c3ccccc3)c3ccccc32)cc1OC,·,·,–,·,·,·
Clc1cc(Br)ccc1OCCN1CCOCC1,–,–,–,–,–,–
COc1ccc(-c2cc(C3C4C=CCCC4(C)C(=O)N3Cc3ccccc3)ccc2F)cc1 (stereo not drawn),·,·,·,–,·,·
COCCCNC(=O)C1CCCN(c2nn3cc(-c4ccc(C)cc4)nc3s2)C1 (stereo not drawn),·,·,–,·,·,·
COc1ccc(-n2nc(C(=O)NCC(=O)Nc3cc(OC)c(OC)c(OC)c3)c3ccccc3c2=O)cc1OC,-117,–,–,–,–,–
CCCCn1c(O)c(N=Nc2ccccc2O)c2ccccc21,–,–,–,·,–,39.8µM
Cc1ccc(C)c(N2C(=N)S/C(=C\c3ccc(-c4ccccc4C(=O)O)o3)C2=O)c1,–,–,–,–,–,–
O=C(Nc1ccc(Br)cc1Cl)c1cnn2c1NC(=C1CC1)C=C2C(F)F,·,–,·,·,·,·
COC(=O)c1cccc(-n2sc3ccccc3c2=O)c1,–,–,11.2µM,·,–,?
CN1CCN(C2=CC3=CC(=C(C#N)C#N)CCC3CC2)CC1 (stereo not drawn),-92.7,–,–,–,–,–
Cc1cc(C(=O)CSc2nc(N)cc(N)n2)c(C)n1C1CC1,–,–,–,–,–,–
Cc1ccc(CNC(=O)CCNC(=O)N2CCn3c2nc2ccccc23)cc1,-110.8,–,–,–,–,–
Cc1noc(C)c1-c1cc(NCc2cccs2)ncn1,·,·,·,–,·,·
COc1ccc(C(=O)Cc2nnc(C)s2)c(OC)c1,–,11µM,–,–,–,–
CCc1ccc(NC(=O)CCCN2C(=O)C3CC=CCC3C2=O)cc1 (stereo not drawn),–,7.94µM,–,–,–,–
CC(C)(Cc1ccc(O)cc1)NC(=O)CC(=O)N=Nc1c(O)[nH]c2cc(Br)ccc12,–,–,–,11µM,–,–
Cc1ccc(S(=O)(=O)C2CCN(c3nc(-c4cccs4)nc4ccccc34)CC2)cc1,·,–,·,·,·,·
O=C(NCCCc1ccccc1)c1cccc(Br)c1,·,13µM,–,·,–,·
O=C(Nc1cc(S(=O)(=O)N2CCOCC2)ccc1N1CCCCC1)c1ccccc1,–,–,–,·,–,–
CNc1nc(-c2ccc3c(c2)CCN3C(=O)c2ccccc2F)c(C)s1,–,?,–,–,–,–
Cc1ccc(NC(=O)Cn2c(=O)c(CNc3ccccc3)cc3cc4c(cc32)OCCO4)cc1,·,·,–,·,·,·
O=C(Nc1ccc2[nH]ncc2c1)c1ccccc1Cl,–,2.82µM,–,–,–,·
CN(C)/C=C1\SC(=S)N(c2ccc(Br)cc2)C1=O,–,10µM,–,–,–,–
COc1cccc(-c2nc(CS(=O)(=O)CC(=O)NC3CC3)c(C)o2)c1,–,–,–,–,–,–
CS(=O)c1ccccc1-c1nc(-c2ccc(Cl)cc2)no1 (stereo not drawn),–,11.2µM,–,–,–,–
SMILES,TSHR antagonist,BRCA1 expr act,GLS inhibitor,N370S GC mod,TCR activator,p53 reactivation
COc1ccc(C(=O)CC(=O)c2ccccc2O)cc1OC,–,12.6µM,–,–,–,–
c1ccc(-c2ccc(N3CCCC4(CCNCC4)C3)cc2)cc1,·,·,·,16µM,·,·
NC(=S)c1ccc[n+]([C@@H]2O[C@@H](COP(=O)([O-])OP(=O)(O)OC[C@H]3O[C@@H](n4cnc5c(N)ncnc54)[C@H](OP(=O)(O)O)[C@@H]3O)C(O)C2O)c1 (stereo partly drawn),–,·,·,·,·,·
c1ccc(-c2nc(NCc3cccs3)c3ccccc3n2)cc1,–,–,–,?,–,–
Oc1c(Cl)cc(Cl)c2c1NCCC2,–,–,11µM,–,–,–
O=C(Cn1cc(C(F)(F)F)cc(Cl)c1=O)NCCc1ccc(Cl)cc1Cl,–,–,–,–,–,–
CCOc1[nH]c(/N=C/c2ccc(OC)cc2)c(C#N)c1C#N,·,–,·,·,·,·
Cn1cc(CN(CCCN2CCOCC2)C(=S)Nc2cccc(Cl)c2)c2ccccc21,–,–,–,10µM,–,–
COc1ccccc1-c1nnc(-c2ccc(C)cc2)o1,·,–,–,·,–,·
O=C(NC1=NCCS1)c1ccc(-c2ccc(Cl)cc2)o1,–,2.82µM,–,–,–,?
CCCCOc1ccc(C(=S)N2CCC(C(N)=O)CC2)cc1,–,3.98µM,–,–,–,–
Cc1cc(-n2c(C)cc(C(=O)CSc3ccccn3)c2C)no1,–,4µM,–,·,–,?
Nc1cccc2c(=O)[nH]ccc12,·,·,·,–,·,·
O=C(OC(C(=O)N1CCOCC1)c1ccccc1)c1c2c(nc3ccccc13)CCCC2 (stereo not drawn),·,–,·,·,·,·
COc1ccc(-c2csc(N(C)C(=O)c3cccs3)n2)cc1,–,10µM,–,–,–,–
CN(C)c1cccc(-c2nnc(SCC(=O)NCc3ccco3)n2C)c1,·,–,·,·,·,·
CN(C)c1ccc(C#Cc2ccc3cc(CCO)oc(=O)c3c2)cc1,–,?,–,·,–,?
S=C(NCCc1ccccc1)NC1CCC(NC(=S)NCCc2ccccc2)CC1 (stereo not drawn),–,–,–,–,–,–
CC(=O)c1cnc2c(-c3cccc(Br)c3)cnn2c1C,–,8.91µM,–,–,–,?
CC1CCCCN1c1nnc(N)s1 (stereo not drawn),–,–,–,–,–,–
O=C(NC1=NCCS1)c1ccc(Cl)cc1,–,7.94µM,–,–,–,·
COc1ccc(/C=C/C(=O)Nc2ccccc2)cc1OC,–,11.2µM,–,–,–,–
CCC(=O)NC1=C(Cl)C(=O)C(NC(=O)CC)=C(Cl)C1=O,-85.9,–,?,–,–,–
CCOC(=O)c1cc(OCc2csc(-c3ccccc3)n2)cc(C(=O)OCC)c1,·,–,·,·,·,·
CCCCCCCCCCCCOC(=O)N1CCN(/[N+]([O-])=N/Oc2ccc([N+](=O)[O-])cc2[N+](C)=O)CC1,·,–,·,·,·,·
SMILES,TSHR antagonist,BRCA1 expr act,GLS inhibitor,N370S GC mod,TCR activator,p53 reactivation
COc1ccc2c(c1)C=C/C2=C\c1ccc(N(C)C)cc1,·,–,·,·,·,·
CCOC(=O)c1c(NC(=O)c2ccc(S(=O)(=O)N(C)C3CCCCC3)cc2)sc2c1CCN(C(C)C)C2,·,–,–,·,·,·
COc1ccc(-c2nnc(SCC(=O)Nc3cc(OC)ccc3OC)nc2-c2ccc(OC)cc2)cc1,·,·,–,·,·,·
COc1ccc(/C=C2\C=Cc3ccccc32)cc1OC,·,–,·,·,·,·
COc1cc(Cl)ccc1OCc1cc(C(=O)N2CCN(C)C(=O)[C@@H]2C)no1,·,10µM,–,·,·,·
CC(C)c1ccc(Nc2nc(CC(=O)O)cs2)cc1,–,5µM,–,–,–,?
CC(=O)n1c(-c2ccccc2)c(-c2ccccc2)n(C)c1=O,·,–,31.6µM,·,–,·
COc1ccc(C(=O)NCC(=O)OCC(=O)c2ccc3ccccc3c2)cc1,·,–,·,·,·,·
O=C(Nc1cnc2ccccn2c1=O)c1ccc(Cl)cc1,–,11µM,–,–,·,–
Cc1ccc(CSc2nnc(-c3ccc(NC(=O)CCc4ccccc4)cc3)n2C)cc1,·,–,·,·,·,·
